# Shown are actives, neighbours in structure and some others; about 4.8% of the full set was active somewhere.
# DAX1 inh-1 = DAX1 (NR0B1) inhibition, primary screen. HEK293T StAR-luciferase reporter, SF-1/DAX-1 repression relief. inhibition, % at 6.8 µM. 370,000 compounds, 1.1% hits. AID 652010;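 active means inhibition above the mean over all tested compounds plus 3 SD, cut at about 3.6% in these data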;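 further: 0% = DAX-1 cells with DMSO and 100% = cells lacking DAX-1 with DMSO; higher inhibition means more luminescence from relief of DAX-1 repression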
# hgDAF-12 ag = activates the H. glycines DAF-12 receptor ligand-binding domain | 370,000 compounds, 1.8% hits | HEK293 GAL4-hgDAF12 UAS-luciferase reporter, agonist luminescence; normalized to butyrate control | activation, % at 6.8 µM;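 active means activation above a cutoff set at the mean of all screened compounds plus 3 SD, cut at about 10% in these data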;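 further: 0% = DMSO wells and 100% = sodium butyrate wells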
# ssDAF-12 act = activates DAF-12 receptor from parasite S. stercoralis; 370,000 compounds, 1% hits; HEK293 ssDAF-12/GRIP1 lit1-tk-luc reporter, luminescence; % of 3 µM dafachronic acid response; activation, % at 6.8 µM;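 active means activation above the mean over all tested compounds plus 3 SD, cut at about 0.9% in these data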;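 further: 0% = DMSO-only wells and 100% = 3 µM delta7-dafachronic acid wells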
# hcDAF-12 act = H. contortus DAF-12 activation, primary screen; HEK293 hcDAF-12 lit1-tk-luc reporter, luminescence; 0% DMSO, 100% Δ7-dafachronic acid; activation, % at 6.8 µM; 370,000 compounds, 1.4% hits;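 active means activation above the mean of all tested compounds plus 3 SD, cut at about 5.5% in these data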;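 further: 100% = response to 3 µM Δ7-dafachronic acid high control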
# SMARCA2 activ = activators of SMARCA2 function. AID 652017. 370,000 compounds, 1% hits. MG213 cells, MMTV-luciferase reporter, dexamethasone, overnight. activation, % at 9.1 µM; in the data active means activation above about 7.8%;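 further: 0% = vehicle wells and 100% = reference activator wells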
# DAX1 inh-2 = inhibits human nuclear receptor DAX1. 340,000 compounds, 0.99% hits. P51843. HEK293 Gal4-DAX1 luciferase reporter, luminescence. AID 504766. inhibition, % at 6.75 µM;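 active means inhibition above the mean over all tested compounds plus 3 SD, cut at about 4.2% in these data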;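 further: 0% = DAX1-transfected cells with DMSO and 100% = empty-vector control cells with DMSO; inhibition shows as a rise in luminescence from relieved DAX1 repression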
# Target sequence (P51843 207-470 limits assumed): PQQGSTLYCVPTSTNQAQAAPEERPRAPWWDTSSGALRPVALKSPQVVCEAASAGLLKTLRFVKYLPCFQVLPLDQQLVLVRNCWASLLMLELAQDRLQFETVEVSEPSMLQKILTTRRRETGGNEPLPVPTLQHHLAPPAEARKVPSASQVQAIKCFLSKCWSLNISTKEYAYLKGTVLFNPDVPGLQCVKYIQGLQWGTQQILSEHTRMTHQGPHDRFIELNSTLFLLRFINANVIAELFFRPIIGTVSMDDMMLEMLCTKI
# DAX1 inh confirm = confirmation of human DAX1 (NR0B1) inhibitors; AID 652134; shares compounds with DAX1 inh-1; inhibition, % at 6.8 µM; HEK293T StAR-promoter luciferase reporter, SF-1/DAX-1 repression; 2,400 compounds, 87% hits;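 active means inhibition above the average of every tested compound plus 3 SD, cut at about 3.8% in these data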;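 further: 0% = DAX-1 cells with DMSO and 100% = no DAX-1 control cells with DMSO; active compounds raise luminescence by relieving repression of the StAR reporter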
# Target sequence (P51843 whole entry, looked up): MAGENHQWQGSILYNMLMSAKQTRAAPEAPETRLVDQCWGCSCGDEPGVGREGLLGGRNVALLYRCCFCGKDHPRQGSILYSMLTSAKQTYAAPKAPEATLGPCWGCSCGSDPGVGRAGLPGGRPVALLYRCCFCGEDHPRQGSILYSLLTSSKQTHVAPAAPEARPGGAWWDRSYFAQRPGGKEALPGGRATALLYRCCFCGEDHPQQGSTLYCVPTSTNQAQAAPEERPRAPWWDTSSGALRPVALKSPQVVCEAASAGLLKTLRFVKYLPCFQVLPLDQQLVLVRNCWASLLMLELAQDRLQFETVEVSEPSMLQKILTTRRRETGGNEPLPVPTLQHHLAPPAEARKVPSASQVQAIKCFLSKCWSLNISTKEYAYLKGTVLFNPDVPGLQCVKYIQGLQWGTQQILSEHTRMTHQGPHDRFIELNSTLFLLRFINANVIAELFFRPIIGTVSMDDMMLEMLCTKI
# SF1 AF2mut Luc = nonselective inhibitor or artifact in SF-1 mutant DAX1 counter-screen; 2,400 compounds, 78% hits; HEK293 StAR-luciferase, SF-1 AF2 mutant, luminescence; shares compounds with DAX1 inh-1; AID 652136; inhibition, % at 6.8 µM;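 active means inhibition above the mean of all tested compounds plus 3 SD, cut at about 3% in these data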;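 further: 0% = DAX-1 transfected cells with DMSO and 100% = cells without DAX-1 with DMSO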
# SMARCA2 conf = confirmation of SMARCA2 (BRM) function activators; shares compounds with SMARCA2 activ; MG213 cells, MMTV-luciferase with dexamethasone, luminescence, overnight; MG213 cells expressing E1A, Rb sequestered; DMSO wells 0%, reference activator 100%; activation, % at 9.1 µM; 3,500 compounds, 30% hits;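 active means activation above its plate's cutoff, the mean activation of tested wells plus 3 SD, cut at about 7.9% in these data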
# VP16 Luc act = counter-screen for SMARCA2 activators: GAL4-VP16 luciferase reporter activation | shares compounds with SMARCA2 activ | HEK293 GAL4-VP16 pG5luc reporter, luciferase luminescence; scaled: DMSO wells 0%, SAHA wells 100% | activation, % at 9.1 µM | 3,500 compounds, 41% hits | AID 686939;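 active means activation above the solvent-only control well mean plus 3 SD, averaged across control plates, cut at about 5.2% in these data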
# LXRb hcDAF ctr = activates human LXR-beta, counter-screen for hcDAF-12 agonists; shares compounds with hcDAF-12 act; HEK293 Gal4-LXR tk-luc reporter, luminescence, 24 h; normalized: DMSO 0%, positive control 100%; activation, % at 6.8 µM; 3,400 tested, under 10 active; AID 743027;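 active means mean percent activation of the reporter above a cutoff set as the average over tested compounds plus their standard deviation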
# hcDAF12 conf = hcDAF-12 agonism, confirmation assay | shares compounds with hcDAF-12 act | HEK293 hcDAF-12 lit1-tk-luc reporter, luminescence; % of Δ7-dafachronic acid response | activation, % at 6.8 µM | 3,400 compounds, 61% hits | AID 743032;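 active means mean activation across triplicate tests above the threshold derived from the earlier primary screen, cut at about 5.5% in these data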;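 further: 0% = DMSO only wells and 100% = 3 µM Δ7-dafachronic acid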
# hgDAF12 ag = confirmation of H. glycines DAF-12 agonists; shares compounds with hgDAF-12 ag; HEK293 GAL4-hgDAF12 luciferase reporter, agonist mode; percent of butyrate response; activation, % at 6.8 µM; 3,300 compounds, 80% hits; AID 743050;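 active means mean activation over triplicate wells above the hit cutoff derived from the earlier primary screen, cut at about 11% in these data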;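 further: 0% = DMSO low control and 100% = 2 mM sodium butyrate high control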
# LXRb DAF12 ctr = LXR-beta agonism as DAF-12 counter-screen. shares compounds with hgDAF-12 ag. HEK293 Gal4-LXR luciferase reporter, 24 h. activation, % at 6.8 µM. 3,300 tested, under 10 active;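 active means mean activation of the triplicate above a set limit carried over from the primary screen, none filed active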
# * hit, by the source's call; / = not tested or not shown.
SMILES,DAX1 inh-1,hgDAF-12 ag,ssDAF-12 act,hcDAF-12 act,SMARCA2 activ,DAX1 inh-2,DAX1 inh confirm,SF1 AF2mut Luc,LXRb hcDAF ctr,hcDAF12 conf,others
Brc1c(-c2ccc3c(c2)OCO3)nc2ncccn12,0.9,9.3,-0.7,1.3,4.4,0.2,/,/,/,/,
CC(=O)Oc1ccc2c(=O)c(-c3ccccc3)coc2c1,5.9*,13.5*,-1.4,1.5,10.3*,0.2,6.5*,4.0*,/,/,SMARCA2 conf=3.4;VP16 Luc act=5.6*;hgDAF12 ag=9.5;LXRb DAF12 ctr=0.4
CC(Cc1ccccc1)NC(=O)c1ccc([N+](=O)[O-])cc1 (configuration not stated),4.8*,14.1*,0.5,5.7*,7.8*,3.1,14.3*,8.9*,/,/,hgDAF12 ag=14.5*;LXRb DAF12 ctr=0.6
COc1ccc2oc(C(=O)NCC3CCCO3)c(C)c2c1 (configuration not stated),6.5*,6.4,0.6,11.8*,3.2,1.3,5.1*,2.2,0.6,6.5*,
COc1ccc2cc(-c3cc(C(=O)OCC(=O)Nc4c(C)n(C)n(-c5ccccc5)c4=O)c4ccccc4n3)ccc2c1,4.8*,15.4*,0.2,2.5,5.2,-1.7,11.3*,6.4*,/,/,hgDAF12 ag=12.3*;LXRb DAF12 ctr=0.6
Nn1c(SCc2ccccc2)nc2c(cnn2-c2ccccc2)c1=O,1.0,1.9,-1.4,1.6,0.4,0.3,/,/,/,/,
COc1cccc(-c2nc(CS(=O)(=O)CC(=O)NCCCN3CCc4ccccc4C3)c(C)o2)c1,-0.2,1.5,-1.2,0.0,-5.5,0.9,/,/,/,/,
CNC(=O)c1sc2nc(-c3ccc(OC)cc3)cn2c1C,5.7*,15.8*,0.3,9.1*,6.4,1.0,10.7*,7.0*,0.7,2.0,hgDAF12 ag=13.4*;LXRb DAF12 ctr=0.6
COc1ccc(-c2cnc3c(NC(C)=O)cc(-c4cccc(C(=O)N(C)C)c4)cn23)cc1OC,-2.3,-4.2,-1.2,-2.0,-3.2,/,/,/,/,/,
O=C(O)c1ccc(/C=N/Nc2ccc(F)cc2F)cc1,12.4*,21.3*,2.5*,9.8*,10.9*,-1.1,20.2*,5.5*,/,/,SMARCA2 conf=6.1;VP16 Luc act=4.8;hgDAF12 ag=21.2*;LXRb DAF12 ctr=1.0
O=C(COC(=O)c1cc[n+]([O-])cc1)NCC12CC3CC(CC(C3)C1)C2,0.1,-1.8,-1.2,-2.2,-0.4,0.5,/,/,/,/,
Cc1ccsc1C(=O)OCc1nc2ccsc2c(=O)[nH]1,1.2,0.5,-0.6,-0.7,-2.1,-0.6,/,/,/,/,
Cc1cccc2cc(-c3nc4ccc(C(=O)O)cc4[nH]3)c(=O)oc12,/,/,/,/,/,-0.5,/,/,/,/,
COc1ccc(/C=C/C(=O)OCC(=O)NCc2ccccc2Cl)cc1OC,0.1,-1.2,-0.5,-1.4,2.2,1.6,/,/,/,/,
CSCCC(NS(=O)(=O)c1ccc2c(c1)c(=O)n(C)c(=O)n2C)C(=O)NC1CCN(Cc2ccccc2)CC1 (configuration not stated),0.1,4.8,-1.6,-1.6,-6.1,-0.1,/,/,/,/,
CC(=O)CSc1nc2cc3c(cc2cc1C#N)OCCO3,7.9*,27.2*,0.0,11.8*,7.1,0.3,13.5*,4.9*,2.1,10.1*,hgDAF12 ag=19.4*;LXRb DAF12 ctr=1.6
COc1ccc(NC(=O)Nc2cc(C)ccn2)cc1,5.0*,19.0*,0.6,7.3*,4.6,-2.0,16.9*,8.2*,2.1,8.9*,
Cc1onc(-c2ccccc2)c1C(=O)N1CCOC12CCN(c1cccc(F)n1)CC2,0.1,-2.6,-0.8,-2.1,-0.9,0.1,/,/,/,/,
CCOc1ccccc1NC(=O)CN(c1nccs1)S(=O)(=O)c1ccc(N)cc1,0.2,1.2,-1.5,-2.9,-1.8,0.6,/,/,/,/,
c1ccc(-c2ccc3nnnn3n2)cc1,1.0,0.3,-1.8,-0.9,-4.6,-0.2,/,/,/,/,
COc1cccc(C(=O)OCC(=O)NCCC2=CCCCC2)c1,-0.2,-0.5,-0.8,-1.1,0.8,-0.7,/,/,/,/,
O=C(Nc1ccc(-c2cn3c(n2)SCC3)cc1)c1ccco1,0.5,7.1,-1.1,1.6,13.9*,-0.6,/,/,/,/,SMARCA2 conf=7.6;VP16 Luc act=10.2*
O=C(/C=C/c1ccc(Cl)c(Cl)c1)Nc1cccnc1,0.9,4.1,-1.4,-2.3,3.2,2.0,/,/,/,/,
CCCCNC(=O)Nc1nc2ccccc2s1,5.5*,14.6*,0.1,2.8,0.5,8.8*,10.5*,4.8*,/,/,hgDAF12 ag=14.7*;LXRb DAF12 ctr=0.7
Cc1cccc(C)c1NC(=O)CNC(=O)Cc1c[nH]c2ccccc12,0.8,2.3,0.6,4.1,-3.0,0.8,/,/,/,/,
SMILES,DAX1 inh-1,hgDAF-12 ag,ssDAF-12 act,hcDAF-12 act,SMARCA2 activ,DAX1 inh-2,DAX1 inh confirm,SF1 AF2mut Luc,LXRb hcDAF ctr,hcDAF12 conf,others
Cc1ccc2nc(-c3cccc(Br)c3)c(Cc3ccsc3)n2c1,4.5*,14.7*,-0.5,3.1,9.5*,/,2.9,1.0,/,/,SMARCA2 conf=9.7*;VP16 Luc act=8.9*;hgDAF12 ag=4.8;LXRb DAF12 ctr=0.3
Nc1ccc(S(=O)(=O)Nc2cnc3c(Cl)cccc3n2)cc1,5.7*,-2.5,-0.5,-1.2,9.1*,2.5,5.2*,-1.1,/,/,SMARCA2 conf=30.7*;VP16 Luc act=4.8
CC(C)(C)C(=O)N1CCN(c2ccc(NC(=O)c3ccc([N+](=O)[O-])o3)cc2)CC1,-1.1,-3.0,-0.8,-1.6,9.8*,-3.3,/,/,/,/,SMARCA2 conf=1.5;VP16 Luc act=4.2
O=C(NCCCN1CCCC1=O)C(=O)Nc1cccc(F)c1,5.9*,10.1,-0.1,1.3,3.4,0.2,7.5*,5.3*,/,/,
C[C@H](NC(=O)c1cc2cc(Cl)ccc2n1C)C(=O)N[C@@H](Cc1ccccc1)C(=O)O,-0.2,2.1,-1.2,1.4,0.4,-0.2,/,/,/,/,
CCCc1cnc(N2CCN(C(=S)NC)CC2)nc1,0.7,6.6,0.3,3.6,8.4*,2.1,/,/,/,/,SMARCA2 conf=7.0;VP16 Luc act=7.7*
